Data: the supplement of paper PMC6555819

Assays:
Test in all cases: PBM binding z-score (relative to random genomic background probes); higher = stronger binding; sequences stand for … in GC…GCGATTGACAGCGTAGAATGAAGG
[1] = tested on: FXR:RXRa (NR concentration 270 nM, RXRa partner concentration 90 nM)
Procedure, shortened: (§1)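 Ligand-free nuclear receptor dimers were bound for 1 h to custom Agilent 4×180K protein-binding microarrays. Detection used antibodies against each partner (one per run). Binding z-scores rest on regression-normalized fluorescence, with random background probes as the reference.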

[2] = tested on: LXRa:RXRa (NR concentration 270 nM, RXRa partner concentration 90 nM)
Procedure, shortened: as §1

[3] = tested on: LXRa homodimer (NR concentration 270 nM)
Procedure, shortened: as §1

[4] = tested on: LXRb:RXRa (NR concentration 270 nM, RXRa partner concentration 90 nM)
Procedure, shortened: as §1

[5] = tested on: LXRb homodimer (NR concentration 270 nM)
Procedure, shortened: as §1

[6] = tested on: PPARa:RXRa (NR concentration 270 nM, RXRa partner concentration 90 nM)
Procedure, shortened: as §1

[7] = tested on: PPARg:RXRa (NR concentration 180 nM, RXRa partner concentration 90 nM)
Procedure, shortened: as §1

[8] = tested on: PPARg:RXRa 270nM:90nM, anti-RXR (NR concentration 270 nM, RXRa partner concentration 90 nM)
Procedure, shortened: as §1

[9] = tested on: PPARg:RXRa 30nM:10nM, anti-RXR (NR concentration 30 nM, RXRa partner concentration 10 nM)
Procedure, shortened: as §1

[10] = tested on: PPARg:RXRa 90nM:30nM, anti-RXR (NR concentration 90 nM, RXRa partner concentration 30 nM)
Procedure, shortened: as §1

[11] = tested on: PPARg:RXRa DBDmut IVT, anti-RXR (DBD mutation: RXRa K156A/R161A, NR concentration 270 nM, RXRa partner concentration 90 nM)
Procedure, shortened: as §1

[12] = tested on: PPARg:RXRa IVT, anti-PPARg (NR concentration 270 nM, RXRa partner concentration 90 nM)
Procedure, shortened: as §1

[13] = tested on: PPARg DBDmut:RXRa IVT, anti-PPARg (DBD mutation: PPARg1 K132A/R137A, NR concentration 270 nM, RXRa partner concentration 90 nM)
Procedure, shortened: as §1

[14] = tested on: PPARg DBDmut IVT, anti-PPARg (DBD mutation: PPARg1 K132A/R137A, NR concentration 270 nM)
Procedure, shortened: as §1

[15] = tested on: PPARg homodimer (NR concentration 180 nM)
Procedure, shortened: as §1

[16] = tested on: PXR:RXRa (NR concentration 270 nM, RXRa partner concentration 90 nM)
Procedure, shortened: as §1

[17] = tested on: PXR homodimer (NR concentration 270 nM)
Procedure, shortened: as §1

[18] = tested on: RARa:RXR (NR concentration 270 nM, RXRa partner concentration 90 nM)
Procedure, shortened: as §1

[19] = tested on: RARa homodimer (NR concentration 270 nM)
Procedure, shortened: as §1

[20] = tested on: RARb:RXRa (NR concentration 270 nM, RXRa partner concentration 90 nM)
Procedure, shortened: as §1

Row | Sequence | PBM binding z-score [1] | PBM binding z-score [2] | PBM binding z-score [3] | PBM binding z-score [4] | PBM binding z-score [5] | PBM binding z-score [6] | PBM binding z-score [7] | PBM binding z-score [8] | PBM binding z-score [9] | PBM binding z-score [10] | PBM binding z-score [11] | PBM binding z-score [12] | PBM binding z-score [13] | PBM binding z-score [14] | PBM binding z-score [15] | PBM binding z-score [16] | PBM binding z-score [17] | PBM binding z-score [18] | PBM binding z-score [19] | PBM binding z-score [20]
1 | GTACCAAGTTGAATAGGTCGTTGATGAGTAGGCG | 0.0295 | 0.289 | -0.317 | 0.163 | -0.262 | 0.893 | 0.208 | 0.125 | -0.197 | -0.278 | -0.264 | 0.17 | 0.192 | 0.767 | 0.638 | 0.225 | 0.216 | 0.609 | 0.578 | 0.926
2 | CAAACTAGGTCTCCGGAAGGTCAAAGTCCGCATG | 2.65 | 3.15 | 2.79 | 3.25 | 0.445 | 3.75 | 2.85 | 3.29 | 0.811 | 2.34 | 5.21 | 4.82 | 0.561 | 0.489 | 2.44 | 3.68 | 1.14 | 3.9 | 0.122 | 3.23
3 | CTCGAAAGGTCGGTTGAGGTGAGTATGCGGATAA | 2.51 | 1.72 | -0.105 | 1.27 | -0.0928 | 2.67 | 0.178 | 1.24 | 0.131 | 0.771 | 0.239 | 1.05 | -0.43 | 0.0422 | 1.08 | 2.93 | 0.0767 | 2.11 | 0.202 | 3.01
4 | CCGCCTAGGTCAGGGCCAGTATAGGAGGAACGTT | 1.6 | 1.11 | -0.253 | 1.1 | -0.93 | 2.15 | 0.674 | 0.881 | -0.497 | -0.0982 | 0.73 | 1.29 | -1.13 | -2.07 | 0.393 | 0.629 | -0.663 | 1.47 | -0.0818 | 3.43
5 | AGAATGAGGTTATTAAGATGAGGGAATTGCGGTC | 1.61 | 1.5 | 0.433 | 1.3 | 0.12 | 2.54 | 1.22 | 1.46 | 0.735 | 1.12 | 2.83 | 1.97 | 1.19 | 0.341 | 1.28 | 1.03 | 0.85 | 1.22 | 1.23 | 1.41
6 | ATCTCTAGGTACCAAGTTCAGTGAAAGAGAGGAC | 0.701 | 0.609 | 0.346 | 0.651 | 0.845 | 0.892 | 0.678 | 1.23 | 0.604 | 1.03 | 0.464 | 0.878 | 1.07 | 0.989 | 0.548 | 1.42 | 1.37 | 0.711 | 0.57 | 1.28
7 | ATCTCTAGGTAACGATAGTTCAGTGAATGCAAAT | 0.157 | 4.89 | 0.491 | 1.33 | 0.408 | 0.791 | 0.696 | 0.807 | 0.214 | 0.514 | 3.41 | 3.08 | 1.42 | 1.62 | 0.431 | 0.926 | 0.85 | 0.162 | 0.352 | 0.902
8 | GCTATTAGTTGAAAGAGCAACCGAATGATTCTCG | -0.368 | -0.335 | -0.0598 | -0.509 | -0.535 | 0.321 | 0.704 | 1.95 | 0.137 | 1.51 | 0.238 | -0.404 | 0.37 | 0.517 | 0.13 | -0.39 | -0.276 | -0.118 | 0.294 | -0.146
9 | GCATATAGGTAATACAAAGTGAAAGTCCGATTGT | -0.614 | -0.368 | -0.219 | -0.304 | -0.361 | 0.632 | 1.12 | 0.884 | 0.583 | 0.849 | 4.28 | 2.73 | 0.942 | 1.36 | -0.267 | -0.28 | -0.0675 | -0.178 | 0.391 | -0.152
10 | CCTCGGAGGACAACAGGAGTTCAGAGCTGCCAGA | 0.094 | 0.777 | 1.72 | -0.123 | -0.822 | 0.00336 | 0.0297 | -0.913 | -1.16 | -1.11 | -0.298 | -1 | -2.34 | -1.22 | 0.513 | 1.92 | 1.78 | 0.366 | 0.371 | 1.67
11 | CCGACTGGGGCACGGTTACCATAACGCACAGCCA | -0.15 | -0.079 | -0.346 | -0.211 | -0.878 | 0.346 | 1.8 | 0.982 | -0.228 | 0.391 | 3.83 | 4.42 | -0.407 | -0.566 | 0.044 | -0.353 | -0.44 | -0.139 | -0.261 | 1.06
12 | ATACCAAGGTGATCGTGAGGACGTTGATACTAAC | 0.587 | 0.135 | -0.00187 | 0.0444 | -0.331 | -0.0562 | 0.622 | 0.0338 | -0.0535 | -0.287 | 0.171 | 1.03 | 0.678 | -0.134 | -0.121 | 0.502 | 0.387 | 1.03 | 0.115 | 0.704
13 | ACTAGTTGGTCAGGTGAGGTCACACACAATTCGG | 3.87 | 3.4 | 2.65 | 3.35 | 0.501 | 3.83 | 2.36 | 2.68 | 0.906 | 1.88 | 1.77 | 3.37 | 0.914 | 0.637 | 3.1 | 5.46 | 2.28 | 4.89 | 2 | 3.44
14 | CGAACTAGGTCATCCAGGACAGTGATTACATTGA | 4.19 | 2.8 | 0.631 | 2.2 | -0.108 | 4.62 | 7.63 | 6.33 | 3.95 | 5.79 | 8.17 | 8.1 | 1.9 | 1.24 | 1.15 | 1.95 | 1.25 | 2.17 | 0.703 | 3.98
